# From PubChem BioAssay AID1654 (Sanford-Burnham Center for Chemical Genomics, 2009)
# About 1,500 (0.52%) of roughly 290,000 compounds were called active. No stated cut-off is given here; in the data, active means inhibition above about 50%; inactive means the rest. The entries come from a sample that favours actives as a whole.
# Target: Dual specificity protein phosphatase 3 (Homo sapiens) (UniProt P51452)
# Assay: VHR1 phosphatase inhibitors, primary screen, biochemical, absorbance, uHTS (AID 1654)
# [1] = recombinant VHR phosphatase, pNPP absorbance, at 13.3 µM, stronger effect = higher value
# Sequence of Dual specificity protein phosphatase 3 (Homo sapiens) (P51452 whole entry, looked up): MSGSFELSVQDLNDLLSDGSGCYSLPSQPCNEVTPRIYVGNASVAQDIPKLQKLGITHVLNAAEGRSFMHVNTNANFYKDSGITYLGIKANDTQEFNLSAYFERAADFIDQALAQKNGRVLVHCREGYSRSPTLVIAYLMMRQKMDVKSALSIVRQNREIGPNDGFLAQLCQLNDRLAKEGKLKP
structure (smiles),measurement,setting,value
COCCCNC(=O)C1CC(=O)N(c2ccc(C)cc2)C1 (stereo unspecified),inhibition,[1],3.4% (inactive)
CCc1nnc(NC(=O)c2cccc(S(=O)(=O)N(C)c3ccc(OC)cc3)c2)s1,inhibition,[1],13.9% (inactive)
CCN(CC)CCCNC(=O)Cn1cnc2sc(C)c(S(=O)(=O)N3CCN(c4ncccn4)CC3)c2c1=O,inhibition,[1],7.7% (inactive)
CCOC(=O)c1ccc(NC(=O)c2nc[nH]c2C(=O)N[C@@H](CCCCNC(=O)OC(C)(C)C)C(=O)OC(C)(C)C)cc1,inhibition,[1],3.3% (inactive)
CCc1cc(-c2nnc(SCC(=O)NC3CC3)n2C)cs1,inhibition,[1],24% (inactive)
CNC(=O)COC(=O)c1cc(-c2ccc(OC)cc2)nc2ccccc12,inhibition,[1],11% (inactive)
COc1cccc2cc(-c3cc(=O)oc4cc(C)c(O)cc34)oc12,inhibition,[1],-16.6% (inactive)
COc1ccc(N(CC(=O)N2CCOCC2)S(=O)(=O)c2ccccc2)cc1Cl,inhibition,[1],18.1% (inactive)
CN(C)CCCn1c(SCc2ccc(Cl)cc2)nnc1-c1ccncc1,inhibition,[1],24% (inactive)
CCc1ccc(N2CC(C(=O)NC3=NCCS3)CC2=O)cc1 (stereo unspecified),inhibition,[1],54.4% (active)
COC(=O)Cc1cnc(NC(=O)CSc2nc(C(C)C)cc(=O)[nH]2)s1,inhibition,[1],-28.8% (inactive)
CC1CCC2(CC1)NC(=O)N(CC(=O)c1ccc3c(c1)OCO3)C2=O (stereo unspecified),inhibition,[1],5.4% (inactive)
CCOC(=O)C1CCN(C(=O)COc2cccc3ccccc23)CC1,inhibition,[1],1.1% (inactive)
CCOC(=O)c1cccc(NC(=O)CCc2nnc3ccc(N4CCOCC4)nn23)c1,inhibition,[1],10.4% (inactive)
Cc1cccc(C)c1NC(=O)C(Cl)C(=O)c1ccccc1 (stereo unspecified),inhibition,[1],0% (inactive)
Cc1[nH]c2ccccc2c1/C=N\NC(=O)Cn1nnc(-c2ccccc2)n1,inhibition,[1],-6.7% (inactive)
Nc1nnnn1CC(=O)N/N=C/c1ccc(-c2cccc(Cl)c2)o1,inhibition,[1],5.3% (inactive)
O=C(Cn1nnc(-c2ccccc2)n1)N/N=C/c1ccc(-c2ccc(Cl)cc2)o1,inhibition,[1],50.8% (active)
Cc1ccc(-c2nc(CS(=O)(=O)CC(=O)NCc3ccc4c(c3)OCO4)c(C)o2)cc1,inhibition,[1],9.7% (inactive)
CN1C2CCC1/C(=C\c1ccccc1Cl)C(=O)/C2=C\c1ccccc1Cl,inhibition,[1],-0.2% (inactive)
Cc1ccsc1/C=C1\SC(N2CCOCC2)=NC1=O,inhibition,[1],51% (active)
Cc1ccc(N2CCN(C3=NC(=O)/C(=C\c4cccs4)S3)CC2)cc1,inhibition,[1],-10.9% (inactive)
CCc1ccc(/C=C2\SC(N3CCOCC3)=NC2=O)cc1,inhibition,[1],19.9% (inactive)
O=[N+]([O-])c1cc(C(F)(F)F)ccc1NCCc1ccncc1,inhibition,[1],-7.6% (inactive)
Cc1cc(C)n2nc(C(=O)NC(C)(C)C)nc2n1,inhibition,[1],38.4% (inactive)
Cc1cc(C)n2nc(CNS(=O)(=O)c3c(F)c(F)c(F)c(F)c3F)nc2n1,inhibition,[1],51.3% (active)
Cc1cc(C)n2nc(SCC(N)=O)nc2n1,inhibition,[1],24.2% (inactive)
CCOC(=O)c1c(C)[nH]c(C2=NNC(=NC(C)COC)SC2)c1C (stereo unspecified),inhibition,[1],8.2% (inactive)
Cc1ccc2oc(C(=O)N3CCN(C)C[C@@H]3C(C)C)c(C)c2c1,inhibition,"recombinant VHR phosphatase, pNPP absorbance; at 13.3 µM; stronger effect = higher value",80.7% (inactive)
same,inhibition,"recombinant VHR phosphatase, pNPP absorbance; measured here: average of confirmation repeats; at 13.3 µM; stronger effect = higher value",-20.8%
Cc1ccccc1OCC(=O)NNC(=O)c1cc(S(=O)(=O)N(C)C)ccc1N1CCCC1,inhibition,[1],-23.3% (inactive)
COCCNC(=O)c1snc2ccc(Cl)cc12,inhibition,[1],50% (active)
COCCNC(=O)c1ccc2c(c1)ncn2-c1ccc(C)c(Cl)c1,inhibition,[1],5.8% (inactive)
COCCNC(=O)c1ccc(S(=O)(=O)c2ccc(Cl)cc2)c(NC(C)=O)c1,inhibition,[1],13.8% (inactive)
Cc1ccc(C(=O)O/N=C(\N)c2ccccn2)cc1Cl,inhibition,[1],11.4% (inactive)
O=S(=O)(NCc1cccnc1)c1ccc(Br)s1,inhibition,[1],35.9% (inactive)
O=S(=O)(NCc1cccnc1)c1ccc(Cl)nc1,inhibition,[1],50.3% (active)
CC1CCN(S(=O)(=O)c2ccc(S(=O)(=O)NCc3cccnc3)cc2)CC1,inhibition,[1],40% (inactive)
Cc1ccc(NC(=O)CN(C)C(=O)COC(=O)C(C)(C)Oc2ccc(Cl)cc2)cc1,inhibition,[1],-4.4% (inactive)
CC(=O)OCCN(CCCn1c(-c2ccncc2)nc2ccccc21)c1nc(-c2ccc(C)cc2)cs1,inhibition,[1],9.5% (inactive)
COc1ccc(C(CCN(Cc2ccc(OC)c(OC)c2)C(=O)CCl)c2ccccc2)cc1 (stereo unspecified),inhibition,[1],0.4% (inactive)
Cc1ccc2c(c1)C(c1ccccc1)N(C(=O)c1ccc(F)cc1)CC(=O)N2 (stereo unspecified),inhibition,[1],23.9% (inactive)
Cc1ccc(/C=N/NC(=O)CSc2ccccn2)o1,inhibition,[1],-2.8% (inactive)
Cc1ccc(/C=N/NC(=O)CNC(=O)COc2ccccc2)o1,inhibition,[1],52.9% (active)
CCOc1ccccc1/C=N/NC(=O)CNC(=O)COc1ccccc1,inhibition,[1],26.2% (inactive)
CCOc1ccc(C(C(=O)NCCOC)N(CCOC)C(=O)CCC(=O)Nc2ccccn2)cc1 (stereo unspecified),inhibition,[1],36.3% (inactive)
Cc1cc(NC(=O)[C@H](C)NC(=O)c2ccco2)ccc1Br,inhibition,[1],10% (inactive)
CN(C)S(=O)(=O)N1CCC(Oc2cccc(C(=O)NCCCC3CCCC3)c2)CC1,inhibition,[1],-1.9% (inactive)
CC(=O)N1CCN(CC(=O)Nc2ccc(C)c(F)c2)CC1,inhibition,[1],0.1% (inactive)
CCOc1ccccc1OCCCNCc1ccccc1,inhibition,[1],59.7% (active)
COc1ccccc1N1CCC(N2CCN(CC(C)(C)C)C(CCO)C2)CC1 (stereo unspecified),inhibition,[1],59.1% (active)
Cc1cccc2nc(CNc3ccc(F)cc3)cn12,inhibition,[1],-14.9% (inactive)
COC1=C(N2CCOCC2)C(=O)c2ccccc2C1=O,inhibition,[1],57.3% (active)
Cc1ccc(NC(=O)c2nc[nH]c2C(=O)N[C@@H](CCCCNC(=O)OC(C)(C)C)C(=O)OC(C)(C)C)cc1,inhibition,[1],-0.7% (inactive)
Cc1cc(=O)oc2c3c(cc(OCC(=O)NCc4ccccn4)c12)OC(C)(C)CC3,inhibition,[1],-2.9% (inactive)
CCn1c(=S)sc2c(=O)n(CC(=O)Nc3ccc(OC)cc3)c(C)nc21,inhibition,[1],57.9% (active)
Cc1cccc(N2CCN(C(C)C(=O)N3CCc4ccccc43)CC2)c1C (stereo unspecified),inhibition,[1],52.9% (active)
CCn1nnnc1SCC(=O)Nc1ccc(N(C)C)cc1,inhibition,[1],54.4% (active)
CN(CC(=O)Nc1ccc(Cl)cc1)C(=O)CNC(=O)c1ccc2ccccc2c1,inhibition,[1],27.9% (inactive)
COc1cc(NC(=S)N2CCCC(C)C2)c(OC)cc1Cl (stereo unspecified),inhibition,[1],10.6% (inactive)
Cc1ccc(S(=O)(=O)N2CCC(C(=O)N[C@@H](C)C(=O)NCCc3ccccc3)CC2)cc1,inhibition,[1],6.2% (inactive)
CCOc1ccc2[nH]c(=O)c(CN(CCCO)S(=O)(=O)c3ccc(F)cc3)cc2c1,inhibition,[1],39.4% (inactive)
Cc1ccc(C(=O)N2CCCC2)c(F)c1F,inhibition,[1],11.9% (inactive)
Cc1cc(C)cc(N(CCC#N)C(=O)CN2C(=O)NC3(CCCC3)C2=O)c1,inhibition,[1],-12.4% (inactive)
O=C(C(NS(=O)(=O)c1cccc2nsnc12)c1ccccc1)N1CCN(c2ccccn2)CC1 (stereo unspecified),inhibition,[1],52.7% (active)
COCC1CCN(C(=O)C2CCC(=O)N(CC3CCCCC3)C2)CC1 (stereo unspecified),inhibition,[1],6.5% (inactive)
O=C(Nc1nccs1)C1CCCN1S(=O)(=O)c1cccc2cccnc12 (stereo unspecified),inhibition,[1],56.5% (active)
CCCCCn1c(=O)[nH]c2cc(C(=O)NCCCN3CCCCC3C)ccc2c1=O (stereo unspecified),inhibition,[1],22.4% (inactive)
CCOC(=O)c1c(S(=O)(=O)Nc2ccc(CN3CCC(C)CC3)cc2)c(C)n(C)c1C,inhibition,[1],-22.3% (inactive)
CCN1CCN(C2CCCCC2NS(=O)(=O)c2ccc(Cl)cc2)CC1 (stereo unspecified),inhibition,[1],11.4% (inactive)
Cc1noc(C)c1CCC(=O)N1CCCC(CO)(Cc2ccccc2)C1 (stereo unspecified),inhibition,[1],5.7% (inactive)
CCCn1cc(S(=O)(=O)c2ccc(C)cc2)c(=O)c2cc(OCC)ccc21,inhibition,[1],-25.6% (inactive)
COc1cc(S(=O)(=O)N2CCN=C2c2ccccc2)ccc1Cl,inhibition,[1],47.5% (inactive)
COc1ccccc1OCCNC(=O)CCNC(=O)c1ccccc1Cl,inhibition,[1],-2.5% (inactive)
O=C1Nc2cc(C(=O)N3CCN(c4ccc(F)cc4)CC3)ccc2NC1CSCc1cccc(F)c1 (stereo unspecified),inhibition,[1],-24.2% (inactive)
Cc1c(C(=O)NC(C)C2CC3CCC2C3)cccc1[N+](=O)[O-] (stereo unspecified),inhibition,[1],54.4% (active)
COc1ccc(OC)c(NC(=O)C2CCCN2S(=O)(=O)c2cccc3nsnc23)c1 (stereo unspecified),inhibition,[1],19% (inactive)
O=C(CNC(=O)c1cccnc1)N/N=C/c1cccnc1,inhibition,[1],17.2% (inactive)
Cc1cc(N2C(=O)C(O)=C(C(=O)c3ccc(C)o3)C2c2ccc(OCc3ccccc3)cc2)no1 (stereo unspecified),inhibition,[1],12.3% (inactive)
Cc1c(CC(=O)N2CCN(C(=O)C3COc4ccccc4O3)CC2)c(=O)oc2c(O)c(O)ccc12 (stereo unspecified),inhibition,[1],9.7% (inactive)
Cc1cc(C)c(S(=O)(=O)c2ccc(F)cc2C)c(=O)[nH]1,inhibition,[1],-16.2% (inactive)
O=C(C(NS(=O)(=O)c1cccc2nsnc12)c1ccccc1)N1CCN(c2ccccc2)CC1 (stereo unspecified),inhibition,[1],-12.8% (inactive)
CC(C)=CCCC1(C)C=Cc2c(ccc3c2[nH]c2cc(O)c(C)cc23)O1 (stereo unspecified),inhibition,[1],16.5% (inactive)
Cn1c(SCC(=O)NC2CCCCC2)nnc1-c1cc2ccccc2o1,inhibition,[1],55.6% (active)
CCOc1cc(/C=C2\C(=N)N3N=C(C)SC3=NC2=O)ccc1OCCOc1ccccc1,inhibition,[1],17.9% (inactive)
CSc1ncccc1C(=O)OCC(=O)N1CCOCC1,inhibition,[1],39.8% (inactive)
Cc1ccc(NC(=S)N(CCN2CCCCC2)Cc2ccco2)cc1C,inhibition,[1],5.9% (inactive)
COc1cccc(NC(=O)C2C(c3ccccc3)C2(Cl)Cl)c1 (stereo unspecified),inhibition,[1],-7.8% (inactive)
CN(C(=O)C1CCN(c2ncnc3c2nc2n3CCCCC2)CC1)C1CCCCC1,inhibition,[1],21.1% (inactive)
CCOc1ccc2c(c1)c(=O)c(S(=O)(=O)c1ccc(C)cc1)cn2CC,inhibition,[1],52.5% (active)
Cc1sc2ncn(CC(=O)NCCN(C)C)c(=O)c2c1S(=O)(=O)N1CCC(C)CC1,inhibition,[1],5.1% (inactive)
O=C(O)c1cc(S(=O)(=O)N(Cc2ccccc2)c2ccccc2)ccc1Cl,inhibition,[1],10.4% (inactive)
Cc1ccc2c(c1)N(CC(=O)N1CCCC(C)C1)C(=O)CO2 (stereo unspecified),inhibition,[1],7.4% (inactive)
O=C(Nc1nnc(-c2ccc(Cl)cc2)o1)c1ccccc1Br,inhibition,[1],41.9% (inactive)
C/C(=N/O)c1ccc(N2C(=O)C3C4C=CC(C3C2=O)C2C3C(=O)N(c5ccc(/C(C)=N/O)cc5)C(=O)C3C42)cc1 (stereo unspecified),inhibition,[1],-7.1% (inactive)
CCOc1ccc(NC(=S)N2CCC(NC(=O)c3ccccc3)CC2)cc1,inhibition,[1],20.4% (inactive)
